Most compounds without a hit are left out; they make up all but 3.5% or so of the library.
TEAD-YAP block = TEAD-YAP interaction inhibition, primary screen, TEAD-YAP interaction inhibitor project, luminescence, HEK-TIYL cells | TEAD-Gal4/YAP UAS-luciferase luminescence | inhibition, % at 9.12 µM | 640,000 compounds, 1.4% hits | AID 1259422, 2018; in the data active = inhibition above about 32%
MITF primary = MITF inhibitors, primary screen, biochemical, AlphaScreen, human. 650,000 compounds, 0.91% hits. AlphaScreen MITF homodimerization, bead proximity signal. inhibition, % at 2.6 µM; in the data active = inhibition above about 50%
FBW7 activator = FBW7 E3 ligase activators, primary screen, biochemical, AlphaScreen, human; F-box/WD repeat-containing protein 7 (Homo sapiens), Q969H0; AlphaScreen FBW7–phospho-cyclin E peptide binding, activator screen; normalized activity (activation), % at 26.1 µM; 650,000 compounds, 0.13% hits; AID 1259310, 2017; in the data active = normalized activity above about 1.9%;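 also: purified mutant Fbw7 with reduced substrate affinity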
GPR151 ag = activators of human GPR151, primary screen, cell-based, PathHunter beta-arrestin, luminescence. G-protein coupled receptor 151 (Homo sapiens), Q8TDV0. PathHunter beta-arrestin GPR151 cells. activation, % at 11.2 µM. 650,000 compounds, 1% hits; in the data active = activation above about 4.9%
Target sequence (Q8TDV0 whole entry, looked up): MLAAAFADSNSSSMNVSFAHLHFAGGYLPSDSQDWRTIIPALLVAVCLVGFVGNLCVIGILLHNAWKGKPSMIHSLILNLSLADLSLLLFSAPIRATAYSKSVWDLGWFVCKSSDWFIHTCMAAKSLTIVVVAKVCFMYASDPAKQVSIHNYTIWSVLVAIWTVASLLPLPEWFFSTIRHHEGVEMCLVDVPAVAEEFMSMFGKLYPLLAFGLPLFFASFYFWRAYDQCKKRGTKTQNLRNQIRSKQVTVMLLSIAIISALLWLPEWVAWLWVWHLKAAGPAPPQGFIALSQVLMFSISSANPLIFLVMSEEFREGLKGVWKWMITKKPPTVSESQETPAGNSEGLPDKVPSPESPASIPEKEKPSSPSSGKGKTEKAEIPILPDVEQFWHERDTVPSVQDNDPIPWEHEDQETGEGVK
Of the large screens only hits and unclear results are named; the others gave an inactive call.

CC1=NN(c2nc3ccccc3[nH]2)C(=O)C1CCC(C)C (configuration not stated)	TEAD-YAP block 73.2
OCC1CCCN1c1cc(Nc2ccc3c(c2)OCO3)ncn1 (configuration not stated)	TEAD-YAP block 37.0
CN1CCN(c2ccc(CNS(=O)(=O)Cc3cccc(C(F)(F)F)c3)cc2)CC1	TEAD-YAP block 38
COc1cccc(/C=C2/SC(=S)N(CCCC(=O)O)C2=O)c1OC	TEAD-YAP block 80
COC(=O)CCNC(=O)NC(CCC(C)C)c1c(-n2cccc2)sc2c1CCN(C)C2 (configuration not stated)	none
COc1ccc(-c2cn3cccc(C)c3n2)cc1OC	none
Cn1cc(-c2ccc3cnc(Nc4ccc(-n5cnc(-c6ccccn6)n5)cc4)nc3c2)cn1	TEAD-YAP block 95.6
Oc1c(CN2CCN(Cc3ccc4cccnc4c3O)CC2)ccc2cccnc12	TEAD-YAP block 38, MITF primary 114
CCN1/C(=C/c2cccc[n+]2C)Sc2ccc(C)cc21	TEAD-YAP block 51.9
CCN(CC)c1ccc2cc(-c3nc4ccccc4s3)c(=O)oc2c1	TEAD-YAP block 77
COc1ccc(Br)cc1C1=N/C(=C\c2ccc(Cl)cc2Cl)C(=O)O1	none
Fc1ccc(Nc2ccn3ncc(-c4ccsc4)c3n2)cc1Cl	FBW7 activator 2.0
O=C(CSc1cn(CCNC(=O)c2ccccc2)c2ccccc12)NCC1CCCO1 (configuration not stated)	none
CCCCC(CC)CNC(=O)C(=O)Nc1ccc(OCC)cc1 (configuration not stated)	none
CC(=O)Oc1cccc2ccc(/C=C/c3cc4c(cc3Cl)OCO4)nc12	none
CC1CCc2nc3ccccc3c(C(=O)OC3CCOC3=O)c2C1 (configuration not stated)	none
CC(C)N(CCNc1nc(Nc2cccnc2)nc2c1ncn2-c1ccsc1)C(C)C	TEAD-YAP block 35
O=[N+]([O-])c1ccc2[nH]c(O)c(N=Nc3ccc(S(=O)(=O)O)cc3)c2c1	MITF primary 60
Cc1[nH]n(-c2ccccc2)c(=O)c1C(=O)c1cccc(F)c1	TEAD-YAP block 46
Cc1nc(NCc2ccco2)c2c3c(sc2n1)CCCC3	none
Cc1cccc(-n2c(C)cc(C=C3C(=O)NC(=S)NC3=O)c2C)c1	none
C=C(C)CC1(CC(=C)C)CCCCN1	none
CCOC(=O)CSCc1nc(-c2ccc(C)cc2)oc1C	TEAD-YAP block 80
Cc1ccc(S(=O)(=O)N2CCN(c3ccc([N+](=O)[O-])c(NCc4ccccc4)c3)CC2)cc1	none
CCC(C)C(=O)Nc1ccc(-c2nc3ccccc3o2)cc1 (configuration not stated)	TEAD-YAP block 37.8
C=C1c2cccc(O)c2C(O)=C2C(=O)C3(O)C(O)=C(C(N)=O)C(=O)C(N(C)C)C3C(O)C12 (configuration not stated)	MITF primary 111
Cc1cc(N2CCN(c3nc4nonc4nc3N(C)C)CC2)cc(C)n1	none
Cc1ccc(C(=O)N/N=C/c2ccc(O)c(O)c2O)c(C)c1	MITF primary 57
COc1cc(Nc2nc3c(Nc4ccccc4)ncnc3n2C(C)C)cc(OC)c1OC	TEAD-YAP block 38
COc1ccc(CCNc2nc(Nc3cc(OC)c(OC)c(OC)c3)nc3nc[nH]c23)cc1	TEAD-YAP block 61
CCOC(=O)c1c(N)sc(C(=O)Nc2cccc(Cl)c2)c1C	TEAD-YAP block 49.8
C=CCOC(=O)C1=C(C)NC(SCC(=O)Nc2cc(C)ccc2C)=C(C#N)C1c1ccco1 (configuration not stated)	none
c1c2c(cc3sc(N4CCCC4)nc13)OCCO2	TEAD-YAP block 71.5
c1cc(-n2cnc3c(NC4CC4)nc(N4CCN(Cc5ccc6c(c5)OCO6)CC4)nc32)cs1	TEAD-YAP block 37
CCOC(=O)c1cn2nc(N3CCCCC3)ccc2n1	TEAD-YAP block 43
CCN(CC)c1ccc(/C=N/Nc2ncnc(N)c2[N+](=O)[O-])cc1	TEAD-YAP block 91
O=C(Cn1nnc2ccccc21)N/N=C\c1c(Cl)cccc1Cl	none
CCCCC(=O)NC(c1ccccc1OC)c1cc([N+](=O)[O-])c2cccnc2c1O (configuration not stated)	MITF primary 50.8
O=C(CSc1nnc(-c2cccnc2)o1)c1ccc2ccccc2c1	none
OCCC#Cc1ccc(CN2CCN(Cc3cccs3)C(CCO)C2)cc1 (configuration not stated)	none
COc1cccc(C2=CC(c3ccc(OC)cc3OC)n3nnnc3N2)c1 (configuration not stated)	TEAD-YAP block 48
O=C(CCSCc1ccccc1F)NC1CCCCCC1	none
CCN1C/C(=C\c2cccn2C)C(=O)/C(=C/c2cccn2C)C1	none
Cn1cc(-c2ccc3cnc(Nc4ccc(-n5ccnc5)cc4)nc3c2)cn1	TEAD-YAP block 72.2
O=C(/C=C/Nc1ccccc1Br)c1ccccn1	TEAD-YAP block 92
COc1ccc(CN2CCN(C/C=C/c3ccccc3)CC2)c(O)c1	none
CCOC(=O)c1c(/N=c2\oc3ccc(Br)cc3cc2C(=O)Nc2cccc(C)c2)sc2c1CCCC2	none
CCOc1ccc(-c2coc3cc(OCC)cc(OCC)c3c2=O)cc1	none
Cc1ccc2oc(-c3ccc(NC(=O)c4ccc(-c5ccccc5[N+](=O)[O-])o4)cc3)nc2c1	none
CCOc1ccc(S(=O)(=O)N(C(=O)c2ccncc2)c2ccc3oc(C)c(C(=O)OC)c3c2)cc1	TEAD-YAP block 64
COc1ccccc1-c1c(C)c(CC(C)C)nc(N)c1C#N	none
Cc1ccc(C(=O)Nc2ccc3c(c2)OCO3)cc1	TEAD-YAP block 44
CC(C)c1ccc(C(=O)NC(=S)Nc2cccnc2)cc1	none
CCOC(=O)CN(c1ccccc1C)S(=O)(=O)c1ccccc1	none
O=C(CN(c1cccc([N+](=O)[O-])c1)S(=O)(=O)c1ccccc1)NCCSCc1ccc(Cl)cc1	none
Fc1ccc(-c2ccc(SCc3cccnc3)nn2)cc1	none
COCCCNCCCCOc1ccc(Cl)c(Cl)c1	none
CC1(C)CC2CC(C)(CN2C(=O)c2ccc(NC(=O)c3cc(F)c(F)cc3Cl)cc2)C1 (configuration not stated)	none
c1cncc(Nc2nc(NCCN3CCOCC3)c3ncn(C4CCCCC4)c3n2)c1	TEAD-YAP block 42
CC(C)c1ccc2nc3sc(C(=O)Nc4nccs4)c(N)c3cc2c1	TEAD-YAP block 66
OC1CCC(Nc2nc(NC3CCN(Cc4ccccc4)CC3)c3ncn(-c4ccccc4)c3n2)CC1 (configuration not stated)	TEAD-YAP block 42
